POLH inh: inhibitors of human DNA polymerase eta; actives 1.2% (n = 390,000); Potency, µM (series often up to 114 µM), most hits filed as inhibitors; Q9Y253; AID 588591; recombinant Pol eta, fluorescent DNA replication assay
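Fluorescent replication assay: 50 nM final substrate added after a 15 min room-temperature compound preincubation with 10 nM enzyme. Signal taken at 0 min and again at 10 min.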
Pol iota inh: DNA polymerase iota (human) inhibition. Pol iota fluorescent replication assay, 10 min. Potency, µM (top dose mostly 115 µM), actives largely listed as inhibitors. actives 1% (n = 390,000). AID 588590
Target sequence (Q9UNA4 whole entry, looked up): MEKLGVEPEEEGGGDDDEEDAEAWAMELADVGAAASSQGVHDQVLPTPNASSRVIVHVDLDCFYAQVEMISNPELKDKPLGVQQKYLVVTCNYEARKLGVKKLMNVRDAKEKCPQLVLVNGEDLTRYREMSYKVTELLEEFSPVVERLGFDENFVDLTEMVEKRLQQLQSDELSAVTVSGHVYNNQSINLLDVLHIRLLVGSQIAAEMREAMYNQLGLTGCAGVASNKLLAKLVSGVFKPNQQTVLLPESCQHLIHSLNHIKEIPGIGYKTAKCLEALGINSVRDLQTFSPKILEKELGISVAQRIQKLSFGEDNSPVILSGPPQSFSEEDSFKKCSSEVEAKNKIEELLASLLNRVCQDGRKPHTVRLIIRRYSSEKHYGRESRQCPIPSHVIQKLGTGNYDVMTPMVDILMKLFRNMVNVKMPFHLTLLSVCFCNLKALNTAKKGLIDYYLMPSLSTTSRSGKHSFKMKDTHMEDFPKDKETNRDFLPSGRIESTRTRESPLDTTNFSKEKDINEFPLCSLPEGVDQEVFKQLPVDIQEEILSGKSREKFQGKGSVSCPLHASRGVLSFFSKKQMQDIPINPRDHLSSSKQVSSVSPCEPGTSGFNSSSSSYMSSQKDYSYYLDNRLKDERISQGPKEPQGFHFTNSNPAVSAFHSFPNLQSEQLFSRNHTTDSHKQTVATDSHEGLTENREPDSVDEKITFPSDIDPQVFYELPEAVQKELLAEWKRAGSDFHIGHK
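Pol iota at 10 nM preincubated 15 min with compounds at room temperature; reaction started with fluorescent substrate, 50 nM final. Fluorescence read kinetically at 0 and 10 min; buffer-only wells as negative control.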
Pol beta inh: blocks human DNA polymerase beta activity; actives 1.3% (n = 340,000); Pol beta primer extension/strand displacement, fluorescence kinetic; Potency, µM (series often up to 114 µM), actives largely listed as inhibitors
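Values derive from four-parameter Hill fits of normalized kinetic data: reads at 0 and 10 min following addition of 50 nM substrate to 10 nM Pol beta preincubated 15 min with compound.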
Pol kappa inh: DNA polymerase kappa (human) inhibition | Q9UBT6 | purified Pol kappa, fluorescent DNA synthesis assay, 10 min | Potency, µM (doses to about 107 µM), most hits filed as inhibitors | actives 0.53% (n = 400,000) | AID 588579
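Kinetic fluorescence readout at 0 and 10 min followed reaction start with substrate at 50 nM final. Beforehand, enzyme (10 nM Pol kappa) stood 15 min with compound at room temperature; buffer-only wells were negative controls.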
WRN helicase inh: blocks human WRN helicase | WRN helicase unwinding, fluorescent forked duplex, kinetic | actives 0.46% (n = 360,000) | Q14191 | Potency, µM (titrated, usually from 114 µM), actives largely listed as inhibitors; note: nearly all actives have a fitted effect of over 55% in size
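Enzyme (20 nM final) and test compound sit together 15 min at room temperature before substrate addition. Substrate is a single-forked duplex oligonucleotide (100 nM) labelled with fluorophore and quencher, with 2 mM ATP; helicase unwinding raises red fluorescence, read kinetically.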
PI5P4Ka inh: blocks human PI5P4K alpha kinase activity; P48426; PI5P4Kalpha enzyme, ADP-Glo luminescence, 60 min; hits give low values; max response, %; actives 1.2% (n = 330,000); active = max response of -50% or lower; inconclusive = between -30% and -50%; inactive = -30% or higher; note: value at the top dose of about 77 µM
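Reactions run in 0.038 M HEPES pH 7.4, 0.28 mM EGTA, 0.1% CHAPS and 5% DMSO, with PI5P4Kalpha, substrate, compound and 5 microM ATP final, one hour at room temperature. Readout is ADP-Glo luminescence.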
Large screens that a line does not name were inactive. Rows were chosen to be rich in hits. Some 2.8% of all compounds tested hit in one or more screens of this group. Unless noted, calls come from the whole dose curve; as a rule, active = well fitted curve in the direction sought with a large enough effect; inconclusive = small, poorly fitted or top-dose-only effect, or another doubt; inactive = no such curve, though single readings can be large; an effect the other way counts as inactive or inconclusive.

CC(=O)N1CCCc2cc(S(=O)(=O)N(C)CC(=O)Nc3ccc(F)c(Cl)c3)ccc21	none (no result: WRN helicase inh, PI5P4Ka inh)
CN(C)c1ccc(C=C2c3ccccc3-c3ccccc32)cc1	none (no result: POLH inh, Pol beta inh, WRN helicase inh, PI5P4Ka inh)
COc1ccc(NC(=O)CCc2nnc3ccc(NCc4ccc5c(c4)OCO5)nn23)cc1	Pol iota inh 45µM, Pol beta inh inconclusive
Cc1ccc(C2c3c(oc4ccccc4c3=O)C(=O)N2c2ccc(C)cn2)cc1 (stereo not given)	none (no result: WRN helicase inh, PI5P4Ka inh)
CSc1cccc(NC(=O)CN(Cc2ccc(Cl)cc2)S(C)(=O)=O)c1	Pol iota inh 89µM (no result: PI5P4Ka inh)
N#Cc1c(NC(=O)C2CC=CCC2C(=O)O)sc2c1CCCCCC2 (stereo not given)	POLH inh inconclusive, Pol beta inh 18µM
O=C(O)Cc1sc(Nc2cccc3ccccc23)nc1-c1ccc(Cl)cc1	POLH inh 79µM, Pol beta inh inconclusive
Cc1cc(C=C2C(=O)c3ccccc3C2=O)c(C)n1-c1ccccc1	none (no result: PI5P4Ka inh)
O=C(O)/C=C/c1cnc2ccccc2n1	none
Cc1ccc2nc(-c3ccc(N=Nc4cc(S(=O)(=O)O)c5ccccc5c4O)cc3)sc2c1S(=O)(=O)O	Pol iota inh 25.1µM, Pol kappa inh 20µM (no result: POLH inh, Pol beta inh, WRN helicase inh, PI5P4Ka inh)
COc1ccc(CN2CCN(c3nc4ccccc4s3)CC2)cc1	none
Cc1ccc2[nH]cc(C(O)c3c[nH]c4ccc(C)cc34)c2c1	none (no result: POLH inh, Pol beta inh, WRN helicase inh, PI5P4Ka inh)
COc1cc(N(C)C)c(OC)cc1C=O	Pol iota inh inconclusive (no result: POLH inh, Pol beta inh, WRN helicase inh, PI5P4Ka inh)
CCCCNC(=O)c1sc(=S)n2c1[nH]c(=O)c1ccccc12	POLH inh inconclusive, Pol beta inh inconclusive, WRN helicase inh inconclusive
COc1ccc(N=Cc2ccccc2O)cc1	none (no result: Pol beta inh)
CCOC(=O)CC(=O)CSc1nc(-c2ccccc2)cc(-c2ccccc2)c1C#N	none
O=C(Nc1ccccc1)c1nc[nH]c1C(=O)O	none (no result: WRN helicase inh, PI5P4Ka inh)
Cn1c(=O)n(C)c2cc(CNCc3ccccc3Cl)ccc21	Pol beta inh inconclusive (no result: WRN helicase inh, PI5P4Ka inh)
CN1CCN(C2=CC3=CC(=C(C#N)C#N)CCC3CC2)CC1 (stereo not given)	Pol iota inh 89µM
C#CCOCCOCCOCCNc1nc(N2CCN(C(=O)CCCCCCCCCCNC(=O)[C@H](CCCCN)n3cc(C[C@@H](C)CC)nn3)CC2)nc(N2CCN(C(=O)CCCCCCCCCCNC(=O)[C@H](CCCCN)n3cc(C[C@@H](C)CC)nn3)CC2)n1	POLH inh 79µM, WRN helicase inh 50µM, PI5P4Ka inh -52 (no result: Pol beta inh)
Cn1c(N)c(C(=O)COC(=O)c2ccc([N+](=O)[O-])o2)c(=O)n(C)c1=O	POLH inh 89.1µM, Pol iota inh 50.1µM
CS(=O)(=O)N(CC(=O)Nc1ccccc1)Cc1ccc(Cl)cc1	none (no result: PI5P4Ka inh)
COc1ccc2c(c1)c1ccc3c(c1n2C)C(=O)C=CC3=O	Pol iota inh 18µM, PI5P4Ka inh -74
O=S(=O)(c1ccc2ccccc2c1)n1nc(-c2ccco2)nc1NCc1cccc(Cl)c1	none (no result: WRN helicase inh, PI5P4Ka inh)
C=C(CCC(=O)c1ccccc1)C(=O)c1ccccc1	POLH inh 16µM, Pol iota inh inconclusive, Pol beta inh inconclusive
COc1cccc(C(=O)NCC(c2ccc(N(C)C)cc2)N2CCCC2)c1OC (stereo not given)	none (no result: WRN helicase inh, PI5P4Ka inh)
Nc1nc2ncccn2c1-c1ccc(F)cc1	none (no result: POLH inh, Pol iota inh, Pol beta inh, Pol kappa inh)
Cc1ccc(S(=O)(=O)c2nnn(-c3ccc(F)c(Cl)c3)c2N)cc1	none (no result: WRN helicase inh, PI5P4Ka inh)
CN(C)CC1CC/C(=C\c2ccc(O)cc2)C1=O (stereo not given)	POLH inh inconclusive, Pol iota inh inconclusive, WRN helicase inh 11.2µM (no result: Pol beta inh)
Cc1cccc(N2CCN(S(=O)(=O)c3csc(C(N)=O)c3)CC2)c1C	none (no result: WRN helicase inh, PI5P4Ka inh)
COc1ccccc1CNC(=O)c1cnccn1	POLH inh 71µM, Pol iota inh inconclusive, Pol beta inh 40µM, Pol kappa inh inconclusive (no result: PI5P4Ka inh)
N#Cc1c(NC(=O)CCC(=O)O)sc2c1CCCC2	none
Nc1ccc(S(=O)(=O)Nc2nc3ccccc3o2)cc1	POLH inh 44.7µM, Pol iota inh inconclusive, Pol beta inh 79.4µM, Pol kappa inh inconclusive, PI5P4Ka inh inconclusive
O=c1c2c3c(sc2nc2n1CCCCC2)CCC3	Pol beta inh 32µM
COc1ccccc1CNC(=O)CCn1c(=O)c2ccccc2n(CC(=O)Nc2ccc(C)cc2C)c1=O	none (no result: WRN helicase inh, PI5P4Ka inh)
COCCNC(=O)Cn1cc(/C=N/NC(=O)c2ccc(Oc3ccc(O)cc3)cc2)c2ccccc21	PI5P4Ka inh -107
COc1cc2c(NC3CCN(C)CC3)nc(N3CCCN(C)CC3)nc2cc1OCCCCCN(C)C	Pol iota inh inconclusive (no result: POLH inh, Pol beta inh, WRN helicase inh, PI5P4Ka inh)
CCN(CC)c1nc(NC2CCN(C)CC2)c2cc(OC)c(OC)cc2n1	none (no result: POLH inh, Pol beta inh, WRN helicase inh, PI5P4Ka inh)
Cc1ccc(-c2cc(C(=O)Nc3ccc(S(=O)(=O)Nc4ncccn4)cc3)[nH]n2)c(O)c1C	POLH inh 44.7µM, Pol iota inh inconclusive, Pol beta inh inconclusive, WRN helicase inh inconclusive
COc1ccc(/C=c2\[nH]c(=O)/c(=C/c3ccc(OC)c(OC)c3)[nH]c2=O)cc1OC	none (no result: POLH inh, Pol beta inh, WRN helicase inh, PI5P4Ka inh)
O=C(O)C1C2C=CC(C2)C1C(=O)Nc1ccccc1Br (stereo not given)	POLH inh inconclusive, Pol beta inh 89µM

Assay outcomes as filed in PubChem.
